Activity calls are given as the source filed them. The calls were made as follows: active = hit-call score of the fitted dose curve at least 0.9, where 1 is the maximum; inactive = score below 0.9.
Assays:
[1] = APR_HepG2_CellCycleArrest_24hr: Apredica 24-hour HepG2 Assay for Cell Cycle Arrest (AID 2282905); conditions: imaging, actives raise or lower the signal;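 also: cell cycle arrest scored as ratio of 2N to 4N nuclear DNA content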
Summary of the method: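 HepG2 cells were exposed to compounds at 0.39–200 uM (ten concentrations, duplicate) in 0.5% v/v DMSO for 24 hr. After formaldehyde fixation and Triton permeabilization, Hoechst 33342-stained nuclei were imaged at 20x; DNA content was quantified, with bidirectional fitting against DMSO.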

[2] = APR_HepG2_NuclearSize_24hr: Apredica 24-hour HepG2 Assay for Nuclear Size (AID 2282907); conditions: high-content imaging, actives raise or lower the signal
Summary of the method: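 HepG2 human liver cells were exposed for 24 hr to compounds at 0.39–200 uM (ten concentrations, duplicate) in 0.5% v/v DMSO. They were then formaldehyde-fixed, Triton-permeabilized and Hoechst 33342-stained, and nuclear diameter was imaged at 20x. Bidirectional fits were made against DMSO.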

[3] = APR_HepG2_CellLoss_24hr: Apredica 24-hour HepG2 Assay for Cell Loss (AID 2282908); conditions: high-content imaging;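 as to AC50: fit in both directions so a hit may be cell loss or gain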
Summary of the method: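 Compounds were tested at 0.39–200 uM in duplicate with 0.5% v/v DMSO final. Cells were then fixed in 3.7% formaldehyde, Hoechst 33342 nuclei were imaged at 20x by HCS, and cell number was fitted bidirectionally against DMSO.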

[4] = APR_HepG2_MicrotubuleCSK_24hr: Apredica 24-hour HepG2 Assay for Microtubule CSK Stabilty (AID 2282909); conditions: HepG2 microtubule cytoskeleton imaging, actives raise or lower the signal
Summary of the method: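 HepG2 cells exposed 24 h to compounds at 0.39–200 uM (duplicate, 0.5% v/v DMSO final), then fixed, permeabilized and immunostained for alpha-tubulin with Hoechst 33342. Cytoskeleton imaged at 20x; bidirectional fit versus DMSO baseline.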

[5] = APR_HepG2_MitoticArrest_24hr: Apredica 24-hour HepG2 Assay for Mitotic Arrest (AID 2282910); conditions: high-content imaging, actives raise or lower the signal
Summary of the method: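 HepG2 human liver cells were exposed to compounds at 0.39–200 uM (10 concentrations, duplicate) in 0.5% v/v DMSO for 24 hr, then fixed and immunostained for phospho-histone H3 with Hoechst 33342. Mitotic arrest came from HCS fluorescent imaging, fitted bidirectionally against DMSO.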

[6] = APR_HepG2_MitoMembPot_24hr: Apredica 24-hour HepG2 Assay for Mitochondrial Membrane Potential (AID 2282911); conditions: imaging, actives raise or lower the signal
Summary of the method: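 Mitochondrial dye uptake (MitoTracker Red CMXRos, 250 nM, 30 min pre-fixation) in HepG2 after 24 hr compound exposure, 0.39–200 uM; ArrayScan images at 20x, activity fitted in both directions relative to DMSO.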

[7] = APR_HepG2_MitoMass_24hr: Apredica 24-hour HepG2 Assay for Mitochondrial Mass (AID 2282912); conditions: high-content imaging, actives raise or lower the signal
Summary of the method: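 Human HepG2 liver cells were exposed for 24 hr to compounds at 0.39–200 uM (duplicates, 0.5% v/v DMSO final). They were stained live with 250 nM MitoTracker Red CMXRos for 30 min, fixed in 3.7% formaldehyde, and imaged by HCS fluorescence; signals were fitted bidirectionally against DMSO.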

[8] = APR_HepG2_p53Act_24hr: Apredica 24-hour HepG2 Assay for p53 Activation (AID 2282913); conditions: high-content imaging, actives raise or lower the signal;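 also: p53 protein immunofluorescence averaged per cell in HepG2 with Hoechst nuclei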
Summary of the method: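 Following 24 hr dosing of HepG2 at 0.39–200 uM, the cells undergo formaldehyde fixation, Triton permeabilization and multiplexed antibody labeling that includes p53 (Cy5). Signal from the imaging is referenced to DMSO solvent controls.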

[9] = APR_HepG2_CellCycleArrest_72hr: Apredica 72-hour HepG2 Assay for Cell Cycle Arrest (AID 2282914); conditions: high-content imaging, actives raise or lower the signal
Summary of the method: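 Using multiplexed high-content imaging, HepG2 nuclei stained with Hoechst 33342 (2 ug/mL) were analysed for DNA content after fixation and permeabilization. Treatment lasted 72 hr across 0.39–200 uM in duplicate with final DMSO 0.5% v/v; DMSO served as negative control.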

[10] = APR_HepG2_CellLoss_72hr: Apredica 72-hour HepG2 Assay for Cell Loss (AID 2282915); conditions: high-content imaging
Summary of the method: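 HepG2 cells were exposed for 72 hr to compounds at 0.39–200 uM (ten concentrations, duplicate) in 0.5% v/v final DMSO. Nuclei were stained with Hoechst 33342 after 3.7% formaldehyde fixation, imaged at 20x, and counted; fits bidirectional versus DMSO.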

Measured: AC50

CCCCC(CC)COC(=O)CCCCCCCCC(=O)OCC(CC)CCCC (stereo unspecified)
inactive: [1] | [2] | [6] | [7]
active: [3] 117 µM | [4] 128 µM | [5] 68.5 µM | [8] 108 µM | [9] 170 µM

O=C(NS(=O)(=O)/C=C/c1ccccc1)c1ccc(F)cc1Cl
not listed: [10]
inactive: all other assays above

C[C@](N)(Cc1ccc(O)c(O)c1)C(=O)O
not listed: [10]
inactive: all other assays above

Nc1nc2ncc(CNc3ccc(C(=O)N[C@@H](CCC(=O)O)C(=O)O)cc3)nc2c(=O)[nH]1
not listed: [10]
inactive: all other assays above

CC(=O)OC[C@H]1O[C@@](COC(C)=O)(O[C@H]2O[C@H](COC(C)=O)[C@@H](OC(C)=O)[C@H](OC(C)=O)[C@H]2OC(C)=O)[C@@H](OC(C)=O)[C@@H]1OC(C)=O
not listed: [10]
inactive: all other assays above

CC(C)c1cccc(C(C)C)c1N1C(=O)c2ccc(O)cc2C1=O
active: [1] 6.15 µM | [3] 87.5 µM | [5] 4.05 µM | [6] 32.7 µM | [7] 164 µM | [8] 46.7 µM | [9] 7.16 µM
inactive: [2] | [4]

CNCc1ccc(NC(=O)c2c[nH]c3c2C(=O)CCC3)cc1
not listed: [10]
inactive: all other assays above

CC(=O)c1ccc2c(c1)[C@H](NC(=O)c1ccc(F)cc1)[C@@H](O)C(C)(C)O2
inactive: all assays above

CC1=CC(=O)CC(C)(C)C1
inactive: all assays above

CCOCCOCCOCCO
inactive: all assays above

CC(C)CCO
not listed: [10]
inactive: all other assays above

C=CCCCCCCCCC(=O)O
inactive: all assays above

CC(C)CC(C)(O)C#CC(C)(O)CC(C)C (stereo unspecified)
not listed: [10]
inactive: all other assays above

COc1ccc2sc(C(=O)Nc3nnn[nH]3)c(OC(C)C)c2c1
active: [10] 39.9 µM
inactive: all other assays above

Nc1cccc(N)c1
not listed: [10]
inactive: all other assays above

CNS(=O)(=O)c1cc(C(=O)N2CCC(CCN3C4CCC3CC(n3c(C)nc5ccccc53)C4)(c3cccc(F)c3)CC2)c(Cl)cc1F (stereo unspecified)
active: [3] 62.9 µM | [4] 52 µM | [5] 40.9 µM | [7] 62.7 µM | [8] 72.7 µM | [9] 78.9 µM
inactive: [1] | [2] | [6]

CCNc1ccccc1
inactive: all assays above

CCCC(=O)OCC
not listed: [10]
inactive: all other assays above

CCOC(=O)CC(CC(=O)OCC)(OC(C)=O)C(=O)OCC
active: [9] 82.1 µM
not listed: [10]
inactive: all other assays above

CCCCCCCCO
inactive: all assays above

C=CC(=C)CCC=C(C)C
inactive: all assays above

CCCCCCc1ccc(O)cc1O
inactive: [2] | [4] | [9]
active: [1] 89.8 µM | [3] 103 µM | [5] 95.4 µM | [6] 46.1 µM | [7] 125 µM | [8] 104 µM

NC(=O)NO
inactive: all assays above
